In PubChem BioAssay (NCI):
The panel holds about 83,000 compounds, 20% with a hit somewhere; the sample as a whole holds those more often.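 A percent growth of 40 corresponds to 60% growth inhibition; 0 means no net growth; -100 means all cells died. Active threshold: below 10.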 Calls of active or inactive are those of the source.

How the values were obtained:
Test in all cases: NCI-60 one-dose screen, 48 h (100 = growth as untreated, 0 = no growth, -100 = all killed)
Conditions in all cases: 10 µM unless noted
NCI-H23 lung = tested on: NCI-H23 lung
NCI-H226 lung = tested on: NCI-H226 lung
NCI-H322M lung = tested on: NCI-H322M lung
HOP-62 NSCLC = tested on: HOP-62 NSCLC
NCI-H460 lung = tested on: NCI-H460 lung
NCI-H522 lung = tested on: NCI-H522 lung
A549/ATCC NSCLC = tested on: A549/ATCC NSCLC
786-0 renal = tested on: 786-0 renal
COLO 205 colon = tested on: COLO 205 colon
DU-145 prostate = tested on: DU-145 prostate
K-562 leukemia = tested on: K-562 leukemia
MALME-3M melanoma = tested on: MALME-3M melanoma
MDA-MB-231 breast = tested on: MDA-MB-231 breast
RXF 393 renal = tested on: RXF 393 renal
SF-268 CNS = tested on: SF-268 CNS
SF-295 CNS = tested on: SF-295 CNS
SF-539 CNS = tested on: SF-539 CNS
UACC-257 melanoma = tested on: UACC-257 melanoma
M14 melanoma = tested on: M14 melanoma
HCT-15 colon = tested on: HCT-15 colon

Structure (SMILES)	growth (NCI-H23 lung)	growth (NCI-H226 lung)	growth (NCI-H322M lung)	growth (HOP-62 NSCLC)	growth (NCI-H460 lung)	growth (NCI-H522 lung)	growth (A549/ATCC NSCLC)	growth (786-0 renal)	growth (COLO 205 colon)	growth (DU-145 prostate)	growth (K-562 leukemia)	growth (MALME-3M melanoma)	growth (MDA-MB-231 breast)	growth (RXF 393 renal)	growth (SF-268 CNS)	growth (SF-295 CNS)	growth (SF-539 CNS)	growth (UACC-257 melanoma)	growth (M14 melanoma)	growth (HCT-15 colon)
COc1ccc(Cn2cc3c(c2-c2ccccc2)CCc2cncnc2-3)cc1	69.9% (inactive)	72.1% (inactive)	110% (inactive)	61.1% (inactive)	27% (inactive)	26.1% (inactive)	46.6% (inactive)	57.3% (inactive)	45.5% (inactive)	72.9% (inactive)	22.1% (inactive)	26.9% (inactive)	50% (inactive)	55.3% (inactive)	63.1% (inactive)	24.3% (inactive)	59.7% (inactive)	74.9% (inactive)	24.5% (inactive)	45.3% (inactive)
CN(CC(=O)Nc1nc2ccccc2[nH]1)S(=O)(=O)c1ccc(Cl)cc1	126% (inactive)	81.7% (inactive)	98.3% (inactive)	69.4% (inactive)	45.3% (inactive)	80.6% (inactive)	111% (inactive)	91.9% (inactive)	95.6% (inactive)	89.9% (inactive)	95.7% (inactive)	100% (inactive)	99.6% (inactive)	122% (inactive)	67% (inactive)	38.4% (inactive)	88.5% (inactive)	–	95.7% (inactive)	–
c1coc([C@@H]2C[C@@H]3Cc4ccc5ccccc5c4N2O3)c1	94.3% (inactive)	107% (inactive)	106% (inactive)	88.6% (inactive)	117% (inactive)	86.8% (inactive)	94.9% (inactive)	103% (inactive)	130% (inactive)	120% (inactive)	102% (inactive)	97.7% (inactive)	108% (inactive)	94.2% (inactive)	111% (inactive)	101% (inactive)	99.6% (inactive)	99.2% (inactive)	108% (inactive)	99.5% (inactive)
O=C(c1nn(-c2ccc(Cl)cc2)cc1O)n1nc(C(F)(F)F)cc1-c1ccccc1	32.8% (inactive)	52.7% (inactive)	-1.34% (active)	34.6% (inactive)	34.9% (inactive)	21.2% (inactive)	47.4% (inactive)	42.9% (inactive)	7.24% (active)	49.2% (inactive)	18.6% (inactive)	107% (inactive)	54.6% (inactive)	55.1% (inactive)	42.3% (inactive)	-0.429% (active)	45.6% (inactive)	53.3% (inactive)	–	30.2% (inactive)
COc1ccc2c(c1)C(=O)c1c-2c(OCCCN(C)C)nc2cc(Br)ccc12	75.5% (inactive)	57.2% (inactive)	80.7% (inactive)	68% (inactive)	36.2% (inactive)	61.6% (inactive)	24.6% (inactive)	77.2% (inactive)	64.6% (inactive)	78.5% (inactive)	53.1% (inactive)	69.8% (inactive)	49.9% (inactive)	43.7% (inactive)	69% (inactive)	93.9% (inactive)	67.6% (inactive)	108% (inactive)	–	-31.3% (active)
Cc1ccc2c(c1)O/C(=C\c1ccc([N+](=O)[O-])o1)C2=O	56.2% (inactive)	78.9% (inactive)	68.6% (inactive)	69.6% (inactive)	25.4% (inactive)	-66% (active)	55.4% (inactive)	5.37% (active)	-41.8% (active)	-1.53% (active)	2.06% (active)	-10.5% (active)	48.4% (inactive)	-23.5% (active)	29.3% (inactive)	94.3% (inactive)	44.5% (inactive)	68.3% (inactive)	55.8% (inactive)	4.4% (active)
c1ccc(Nc2nnc(-c3cc(-c4cccnc4)n(-c4ccccc4)n3)s2)cc1	78.6% (inactive)	99.8% (inactive)	109% (inactive)	99.1% (inactive)	80.5% (inactive)	71% (inactive)	74.1% (inactive)	77.1% (inactive)	83.3% (inactive)	94.3% (inactive)	36.1% (inactive)	83.3% (inactive)	35.6% (inactive)	71.8% (inactive)	113% (inactive)	40.8% (inactive)	104% (inactive)	139% (inactive)	–	8.1% (active)
CCC[C@H](N[C@@H](C)C(=O)N1[C@H](C(=O)O)C[C@@H]2CCCC[C@@H]21)C(=O)OCC	94.2% (inactive)	105% (inactive)	103% (inactive)	123% (inactive)	116% (inactive)	102% (inactive)	91.4% (inactive)	103% (inactive)	111% (inactive)	111% (inactive)	116% (inactive)	94.2% (inactive)	90.4% (inactive)	114% (inactive)	105% (inactive)	111% (inactive)	91.4% (inactive)	97.9% (inactive)	113% (inactive)	99.3% (inactive)
CCN(CC)CCCCNc1c2ccccc2[n+](C)c2c1[nH]c1ccccc12	-35.9% (active)	-11.8% (active)	-35.5% (active)	-3.3% (active)	3.4% (active)	-84.7% (active)	2.8% (active)	-7.1% (active)	-65.9% (active)	-0.206% (active)	-20.8% (active)	-63.9% (active)	-0.507% (active)	-55.6% (active)	-16.2% (active)	-47.1% (active)	-40.6% (active)	-42.6% (active)	-28.4% (active)	80.2% (inactive)
CN(C)c1ccc2[nH]c3c(C(N)=O)cc(=O)c(=O)c=3oc2c1	34.9% (inactive)	87.7% (inactive)	109% (inactive)	20.7% (inactive)	38.4% (inactive)	11.2% (inactive)	33.8% (inactive)	80.4% (inactive)	101% (inactive)	71.9% (inactive)	7.27% (active)	87.7% (inactive)	62.6% (inactive)	52.1% (inactive)	79.8% (inactive)	78.9% (inactive)	7.15% (active)	91% (inactive)	61.5% (inactive)	24.8% (inactive)
N=C(N)/N=C(\CCc1nc2ccccc2[nH]1)c1nc2ccccc2[nH]1	91.6% (inactive)	93.4% (inactive)	118% (inactive)	97% (inactive)	114% (inactive)	96% (inactive)	102% (inactive)	107% (inactive)	103% (inactive)	111% (inactive)	98.4% (inactive)	96.9% (inactive)	100% (inactive)	116% (inactive)	112% (inactive)	120% (inactive)	97.1% (inactive)	109% (inactive)	96.4% (inactive)	106% (inactive)
Cc1cc(C)c2c(c1)N1OC(C2)C[C@H]1/C=C/c1ccccc1 (some centres undefined)	88.5% (inactive)	77.6% (inactive)	81.3% (inactive)	111% (inactive)	112% (inactive)	84.7% (inactive)	95.2% (inactive)	102% (inactive)	111% (inactive)	117% (inactive)	88.2% (inactive)	103% (inactive)	101% (inactive)	115% (inactive)	107% (inactive)	108% (inactive)	111% (inactive)	113% (inactive)	–	88.7% (inactive)
O=C(Nc1ccc(C2=NCCCN2)cc1)Nc1ccc(C2=NCCCN2)cc1	67.4% (inactive)	75% (inactive)	94.5% (inactive)	101% (inactive)	88.8% (inactive)	80.1% (inactive)	99.9% (inactive)	84.3% (inactive)	128% (inactive)	103% (inactive)	76.1% (inactive)	104% (inactive)	112% (inactive)	106% (inactive)	96.8% (inactive)	92.2% (inactive)	80.1% (inactive)	96.1% (inactive)	92.7% (inactive)	106% (inactive)
COc1ccc2c(c1)C(=O)c1c-2c(=O)n(CCCCCCC(=O)NO)c2ccccc12	-41.9% (active)	1.93% (active)	-3.32% (active)	-3.67% (active)	3.19% (active)	4.79% (active)	-10.4% (active)	-3.09% (active)	-39.3% (active)	9.94% (active)	8.79% (active)	-23.1% (active)	-5.72% (active)	-60.9% (active)	10.1% (inactive)	-33.7% (active)	7.21% (active)	-6.3% (active)	-0.387% (active)	13.3% (inactive)
COc1ccccc1[C@H]1c2[nH]c3ccccc3c2C[C@H]2C(=O)N(CCCCCCC(=O)NO)CC(=O)N12	52.3% (inactive)	91.6% (inactive)	76.1% (inactive)	50.2% (inactive)	62.8% (inactive)	10.5% (inactive)	76.5% (inactive)	89.4% (inactive)	26.9% (inactive)	43.7% (inactive)	11.3% (inactive)	-1.09% (active)	66% (inactive)	65.5% (inactive)	94.3% (inactive)	71.9% (inactive)	40.2% (inactive)	26.5% (inactive)	36.3% (inactive)	87.1% (inactive)
